Measurements published in PubChem BioAssay (Tox21).
Results filed as inconclusive are left out. Activity calls are given as the source filed them. Unless noted, calls come from the whole dose curve; as a rule, active = well fitted curve in the direction sought with a large enough effect in the repeat runs; inconclusive = weak or mixed curves; inactive = no such curve, though single readings can be large; an effect the other way counts as inactive or inconclusive.

How the values were obtained:
[1] = qHTS assay to identify small molecule agonists of the sonic hedgehog signaling (Shh) pathway (AID 1259368; calls by dose curve;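 note: NIH/3T3-derived 3T3Gli1-Luc cells carrying a stable Gli1-driven firefly luciferase reporter; series mostly up to about 92 µM; nearly all actives have a fitted effect of over 15% in size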)
Outline: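 Cells of a mouse NIH/3T3 clone stably expressing luciferase under the Gli1 transcriptional response element are exposed to test chemicals for 24 hr at 37 C. Pathway activation is detected as a rise in luminescence.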

[2] = target: Estrogen receptor beta (Homo sapiens) (UniProt Q92731); assay: qHTS assay to identify small molecule agonists of the estrogen receptor beta (ER-beta) signaling pathway (AID 1259377; active = well fitted activation curve with a large enough effect in the signal ratio in the repeat runs, not every such curve was filed as active; the % refers to the signal ratio)
Outline: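 ER-beta-UAS-bla HEK293T cells in medium with 2% charcoal-stripped FBS were exposed to compounds for 16 h at 37C. Beta-lactamase reporter activity was read as fluorescence after 2 h with LiveBLAzer B/G FRET substrate at room temperature.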

[3] = target: Estrogen receptor beta (Homo sapiens) (UniProt Q92731); assay: qHTS assay to identify small molecule antagonists of the estrogen receptor beta (ER-beta) signaling pathway (AID 1259378; active = well fitted inhibition curve with a large enough effect in the signal ratio in the repeat runs, not every such curve was filed as active; the % refers to the signal ratio)
Outline: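 ER-beta-UAS-bla HEK293T cells in 2% charcoal-stripped FBS medium treated with compound plus 1nM final 17-beta-estradiol for 16 hr at 37C. Beta-lactamase reporter read by FRET substrate fluorescence after 2 hours at room temperature.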

[4] = qHTS assay to identify small molecule agonists of the androgen receptor (AR) signaling pathway in the presence of an antagonist - cell viability counter screen (AID 1259379);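 note: MDA-kb2 human breast cancer cells carrying an MMTV luciferase reporter; series mostly up to about 92 µM; nearly all actives have a fitted effect of over 25% in size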
Outline: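 Cytotoxicity is assessed by CellTiter-Fluor in MDA-kb2 cells carrying an MMTV-driven luciferase reporter. Cells receive 3.0uM nilutamide plus compounds at 15 concentrations and incubate 16 hr at 37C without CO2 before fluorescence reading.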

[5] = qHTS assay to identify small molecule agonists of the estrogen receptor beta (ER-beta) signaling pathway - cell viability counter screen (AID 1259380); note: nearly all actives have a fitted effect of over 30% in size
Outline: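 Cytotoxicity is measured in parallel with the reporter screen: after 16 hr compound exposure at 37C and a 2 hr LiveBLAzer step, CellTiter-Glo is added to the same ER-beta-UAS-bla HEK293T wells and luminescence read after 30 min.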

[6] = qHTS assay to identify small molecule antagonists of the estrogen receptor beta (ER-beta) signaling pathway - cell viability counter screen (AID 1259382); note: series mostly up to about 92 µM; nearly all actives have a fitted effect of over 55% in size
Outline: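 Cytotoxicity counter screen multiplexed with the beta-lactamase antagonist assay: GripTite HEK293T ER-beta-bla cells were treated 16 hr with test chemicals in the presence of 1nM 17-beta-estradiol, and viability was measured by CellTiter-Glo.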

[7] = target: Estrogen receptor (Homo sapiens) (UniProt P03372); assay: qHTS assay to identify small molecule agonists of the estrogen receptor alpha (ER-alpha) signaling pathway in the presence of an antagonist (AID 1259383; calls by dose curve; note: top concentration of the series differs between compounds; nearly all actives have a fitted effect of over 15% in size)
Outline: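 Agonist-mode confirmation in the presence of the ER antagonist ICI-182,780 at 10.0nM final. Breast-derived VM7Luc4E2 reporter cells were exposed to compounds for 22hr, and ERE-driven luciferase was quantified by luminescence.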

[8] = qHTS assay to identify small molecule agonists or antagonists of the thyroid stimulating hormone receptor (TSHR) signaling pathway - wild type cell line counter screen (AID 1259384; calls by dose curve)
Outline: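 Wild-type Hek293 cells, 800/well, 18 h at 37C, then compound with Ro20-1724 for 30 min RT. cAMP by HTRF (cAMP-d2/anti-cAMP cryptate), 1 h RT, fluorescence read. 15 concentrations, triplicates.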

[9] = target: Thyrotropin receptor (Homo sapiens) (UniProt P16473); assay: qHTS assay to identify small molecule antagonists of the thyroid stimulating hormone receptor (TSHR) signaling pathway (AID 1259385; calls by dose curve; note: nearly all actives have a fitted effect of over 20% in size)
Outline: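 TSHR-HEK293 cells (800/well) plated 18 h, then compounds with Ro20-1724 and TSH at 1.5 ng/mL final, 30 min at room temperature. cAMP quantified by HTRF (cAMP-d2/anti-cAMP-cryptate, 1 h); 15 concentrations in triplicate.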

[10] = qHTS assay to identify small molecule agonists of the estrogen receptor alpha (ER-alpha) signaling pathway in the presence of an antagonist - cell viability counter screen (AID 1259386);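 note: series mostly up to about 92 µM; cells exposed to compounds for 22 h at 37 °C before the viability read; nearly all actives have a fitted effect of over 30% in size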
Outline: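 Cytotoxicity was measured in parallel with the ERE-luciferase agonist screen, in the same wells. The cells were VM7Luc4E2, which endogenously express ER-alpha, and treatment was with compounds plus 10.0nM ICI-182,780 for 22hr.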

[11] = target: Progesterone receptor (Homo sapiens) (UniProt P06401); assay: qHTS assay to identify small molecule agonists of the progesterone receptor (PR) signaling pathway (AID 1346784; calls by dose curve; note: nearly all actives have a fitted effect of over 30% in size)
Outline: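 PR-UAS-bla HEK 293T cells (beta-lactamase reporter under UAS) in 2% charcoal-stripped FBS, dosed with 23 nL compound after 6 hr, incubated 16hr at 37C. LiveBLAzer B/G FRET substrate added, fluorescence read after 2 hours.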

[12] = target: Progesterone receptor (Homo sapiens) (UniProt P06401); assay: qHTS assay to identify small molecule antagonists of the progesterone receptor (PR) signaling pathway (AID 1346795; active = well fitted inhibition curve with a large enough effect in the signal ratio in the repeat runs, not every such curve was filed as active; the % refers to the signal ratio)
Outline: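 PR-UAS-bla HEK293T cells with beta-lactamase reporter under UAS control, in 2% charcoal-stripped FBS, treated with compounds plus 1 nM promegestone (R5020, final) for 16 hr at 37C. Read-out: FRET beta-lactamase substrate fluorescence after 2 hr at room temperature.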

[13] = qHTS assay to identify small molecule antagonists of the progesterone receptor (PR) signaling pathway - cell viability counter screen (AID 1346798); note: series mostly up to about 92 µM; nearly all actives have a fitted effect of over 50% in size
Outline: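 PR-UAS-bla HEK293T cells, 3,000/well in 2% charcoal-stripped FBS medium, dosed with compounds plus R5020 agonist and incubated 16 h at 37C. Viability then measured in the same wells by CellTiter-Glo luminescence after 30 min at RT.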

[14] = qHTS assay to identify small molecule agonists of the progesterone receptor (PR) signaling pathway - cell viability counter screen (AID 1346799; calls by dose curve; note: nearly all actives have a fitted effect of over 45% in size)
Outline: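 Counter screen in the PR-UAS-bla HEK293T wells (2% charcoal-stripped FBS, 16 h compound exposure at 37 C) after the bla read. CellTiter-Glo added, 30 min at room temperature, luminescence read as cell viability.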

[15] = qHTS assay to identify small molecule antagonists of the TGF-beta/Smad signaling pathway - cell viability counter screen (AID 1346824); note: nearly all actives have a fitted effect of over 50% in size
Outline: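 SBE-bla HEK 293T cells, incubated overnight, then compound plus 0.25 ng/mL TGF-beta1 (stock added) for 5 hr at 37 C. Viability was read in the same wells by CellTiter-Glo luminescence after 30 min at room temperature.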

[16] = target: Thyrotropin-releasing hormone receptor (Homo sapiens) (UniProt P34981); assay: qHTS assay to identify small molecule antagonists of the thyrotropin-releasing hormone receptor (TRHR) signaling pathway (AID 1346877; active = well fitted inhibition curve with a large enough effect in the repeat runs, not every such curve was filed as active; note: series mostly up to about 51 µM)
Outline: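 Antagonism is measured as suppression of the calcium response to 1 nM TRH in TRHR-HEK293 cells that have been dye-loaded for 2 h at 37 °C after overnight plating. Each compound is tested at 15 concentrations in triplicate.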

[17] = qHTS assay to identify small molecule antagonists of the sonic hedgehog signaling (Shh) pathway (AID 1259369; calls by dose curve; note: nearly all actives have a fitted effect of over 45% in size)
Outline: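 Cells are plated and held 4hr at 37 C, compounds (DMSO) are pinned in, conditioned medium is added to stimulate the pathway, and after 24hr luciferase reagent is added for 30min before luminescence is read.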

[18] = qHTS assay to identify small molecule agonists of the TGF-beta/Smad signaling pathway - cell viability counter screen (AID 1346829); note: top concentration of the series differs between compounds; nearly all actives have a fitted effect of over 45% in size
Outline: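 Compound-treated SBE-bla HEK 293T cells (5 hr, 37 C) were assessed for viability with CellTiter-Glo in parallel with the reporter read.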

[19] = qHTS assay to identify small molecule agonists of the TGF-beta/Smad signaling pathway (AID 1346859; active = well fitted activation curve with a large enough effect in the signal ratio in the repeat runs, not every such curve was filed as active; the % refers to the signal ratio; note: series mostly up to about 77 µM)
Outline: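 SBE-bla HEK293T cells plated overnight, then compound exposure for 5 h at 37 C. Beta-lactamase reporter read with LiveBLAzer B/G FRET substrate after 2 h at room temperature, fluorescence at 405 nm excitation, 460/530 nm emission.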

[20] = target: Androgen receptor (Homo sapiens) (UniProt P10275); assay: qHTS assay to identify small molecule agonists of the androgen receptor (AR) signaling pathway in the presence of an antagonist (AID 1259381; calls by dose curve; note: nearly all actives have a fitted effect of over 15% in size)
Outline: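 Agonist-mode confirmation screen: human MDA-kb2 cells stably expressing luciferase under an MMTV promoter bearing AR and GR response elements, co-treated with 3.0uM nilutamide (final). Luminescence measured after 16hr compound incubation.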

Measured: Potency

Sequence of Androgen receptor (Homo sapiens) (P10275 whole entry, looked up): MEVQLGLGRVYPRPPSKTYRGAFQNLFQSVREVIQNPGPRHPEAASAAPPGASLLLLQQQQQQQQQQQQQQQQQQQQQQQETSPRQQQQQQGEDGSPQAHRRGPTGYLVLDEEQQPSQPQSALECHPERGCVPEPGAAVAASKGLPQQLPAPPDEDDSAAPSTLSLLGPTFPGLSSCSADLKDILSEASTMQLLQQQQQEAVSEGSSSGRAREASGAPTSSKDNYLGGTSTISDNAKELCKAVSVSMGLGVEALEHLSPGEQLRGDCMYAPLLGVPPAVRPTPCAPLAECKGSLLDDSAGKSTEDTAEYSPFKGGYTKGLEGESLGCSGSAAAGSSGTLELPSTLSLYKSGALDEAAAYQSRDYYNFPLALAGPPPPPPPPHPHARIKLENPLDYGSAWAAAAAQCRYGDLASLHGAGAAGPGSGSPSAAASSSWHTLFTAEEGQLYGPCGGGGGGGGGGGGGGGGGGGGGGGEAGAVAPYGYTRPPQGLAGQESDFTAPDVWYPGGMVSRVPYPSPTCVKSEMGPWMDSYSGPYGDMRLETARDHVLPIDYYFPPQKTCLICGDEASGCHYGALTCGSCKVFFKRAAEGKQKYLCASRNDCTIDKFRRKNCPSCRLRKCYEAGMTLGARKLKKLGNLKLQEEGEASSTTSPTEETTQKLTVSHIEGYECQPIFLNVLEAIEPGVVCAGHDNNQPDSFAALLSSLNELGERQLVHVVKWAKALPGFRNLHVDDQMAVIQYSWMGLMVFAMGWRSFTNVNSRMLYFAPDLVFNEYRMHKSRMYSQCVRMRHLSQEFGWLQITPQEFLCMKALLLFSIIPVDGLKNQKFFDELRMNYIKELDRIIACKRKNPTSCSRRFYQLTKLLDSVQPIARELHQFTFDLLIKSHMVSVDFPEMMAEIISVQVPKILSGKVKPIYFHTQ
Sequence of Estrogen receptor beta (Homo sapiens) (Q92731 whole entry, looked up): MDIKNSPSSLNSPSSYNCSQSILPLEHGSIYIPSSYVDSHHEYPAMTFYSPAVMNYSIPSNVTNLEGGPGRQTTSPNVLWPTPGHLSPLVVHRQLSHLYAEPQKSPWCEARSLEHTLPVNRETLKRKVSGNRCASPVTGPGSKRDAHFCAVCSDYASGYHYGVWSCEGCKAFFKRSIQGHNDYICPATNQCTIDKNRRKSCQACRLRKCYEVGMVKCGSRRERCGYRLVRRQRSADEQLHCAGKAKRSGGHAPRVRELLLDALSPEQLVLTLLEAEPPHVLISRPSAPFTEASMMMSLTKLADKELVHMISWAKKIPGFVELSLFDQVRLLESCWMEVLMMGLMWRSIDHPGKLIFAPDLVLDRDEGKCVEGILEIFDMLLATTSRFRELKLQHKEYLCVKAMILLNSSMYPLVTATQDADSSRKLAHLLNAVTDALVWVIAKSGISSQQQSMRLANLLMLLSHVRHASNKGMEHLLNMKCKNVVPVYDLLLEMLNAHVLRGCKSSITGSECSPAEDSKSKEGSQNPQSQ
Sequence of Estrogen receptor (Homo sapiens) (P03372 whole entry, looked up): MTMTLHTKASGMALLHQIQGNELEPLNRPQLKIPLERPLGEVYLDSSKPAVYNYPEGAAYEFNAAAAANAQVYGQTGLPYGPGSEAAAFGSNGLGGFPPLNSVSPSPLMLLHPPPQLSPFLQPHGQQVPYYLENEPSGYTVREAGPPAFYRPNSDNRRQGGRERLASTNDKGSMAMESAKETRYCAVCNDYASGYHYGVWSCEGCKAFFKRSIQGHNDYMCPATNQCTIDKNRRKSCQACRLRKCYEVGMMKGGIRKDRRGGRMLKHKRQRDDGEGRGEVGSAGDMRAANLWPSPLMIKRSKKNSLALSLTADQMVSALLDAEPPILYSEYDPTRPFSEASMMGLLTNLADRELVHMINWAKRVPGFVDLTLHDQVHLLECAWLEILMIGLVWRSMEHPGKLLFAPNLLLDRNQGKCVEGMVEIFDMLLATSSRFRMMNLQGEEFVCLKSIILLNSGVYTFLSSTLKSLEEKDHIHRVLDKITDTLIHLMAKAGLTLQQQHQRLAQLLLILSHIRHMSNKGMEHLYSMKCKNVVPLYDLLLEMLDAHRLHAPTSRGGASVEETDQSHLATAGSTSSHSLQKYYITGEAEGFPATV
Sequence of Progesterone receptor (Homo sapiens) (P06401 whole entry, looked up): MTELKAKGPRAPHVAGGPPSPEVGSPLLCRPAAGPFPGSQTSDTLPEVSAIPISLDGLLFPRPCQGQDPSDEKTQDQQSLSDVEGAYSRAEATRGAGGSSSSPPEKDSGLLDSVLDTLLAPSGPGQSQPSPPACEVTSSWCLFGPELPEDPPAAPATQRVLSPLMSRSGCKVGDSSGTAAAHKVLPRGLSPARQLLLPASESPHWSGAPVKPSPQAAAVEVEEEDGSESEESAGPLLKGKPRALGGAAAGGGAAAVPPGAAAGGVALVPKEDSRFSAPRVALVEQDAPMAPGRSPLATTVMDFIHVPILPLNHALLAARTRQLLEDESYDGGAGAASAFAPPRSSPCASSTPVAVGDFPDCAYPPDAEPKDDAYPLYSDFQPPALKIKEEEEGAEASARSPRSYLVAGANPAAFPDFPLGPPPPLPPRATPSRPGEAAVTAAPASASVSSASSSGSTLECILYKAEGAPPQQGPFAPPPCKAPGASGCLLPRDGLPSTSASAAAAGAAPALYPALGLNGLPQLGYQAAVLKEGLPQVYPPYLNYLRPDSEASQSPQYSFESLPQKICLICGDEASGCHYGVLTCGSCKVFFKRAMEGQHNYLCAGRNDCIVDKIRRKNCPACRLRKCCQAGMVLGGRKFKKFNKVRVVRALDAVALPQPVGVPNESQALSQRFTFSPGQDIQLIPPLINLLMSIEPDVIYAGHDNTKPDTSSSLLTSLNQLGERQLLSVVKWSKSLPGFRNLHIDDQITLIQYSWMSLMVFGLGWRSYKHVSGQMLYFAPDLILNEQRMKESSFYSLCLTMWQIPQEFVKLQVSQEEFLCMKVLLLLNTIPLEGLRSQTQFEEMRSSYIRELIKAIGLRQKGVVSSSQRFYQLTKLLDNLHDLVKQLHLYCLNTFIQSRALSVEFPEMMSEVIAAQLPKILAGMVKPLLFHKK
Sequence of Thyrotropin-releasing hormone receptor (Homo sapiens) (P34981 whole entry, looked up): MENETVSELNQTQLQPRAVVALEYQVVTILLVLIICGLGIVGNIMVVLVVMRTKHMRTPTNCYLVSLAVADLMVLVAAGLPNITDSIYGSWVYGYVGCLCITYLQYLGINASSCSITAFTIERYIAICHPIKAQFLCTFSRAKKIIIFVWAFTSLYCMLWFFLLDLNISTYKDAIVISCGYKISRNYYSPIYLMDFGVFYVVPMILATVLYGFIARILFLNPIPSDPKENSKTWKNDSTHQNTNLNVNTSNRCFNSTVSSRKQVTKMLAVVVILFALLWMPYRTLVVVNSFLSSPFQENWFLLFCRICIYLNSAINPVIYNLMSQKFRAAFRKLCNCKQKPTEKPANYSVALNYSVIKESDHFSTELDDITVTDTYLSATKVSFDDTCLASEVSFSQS
Sequence of Thyrotropin receptor (Homo sapiens) (P16473 whole entry, looked up): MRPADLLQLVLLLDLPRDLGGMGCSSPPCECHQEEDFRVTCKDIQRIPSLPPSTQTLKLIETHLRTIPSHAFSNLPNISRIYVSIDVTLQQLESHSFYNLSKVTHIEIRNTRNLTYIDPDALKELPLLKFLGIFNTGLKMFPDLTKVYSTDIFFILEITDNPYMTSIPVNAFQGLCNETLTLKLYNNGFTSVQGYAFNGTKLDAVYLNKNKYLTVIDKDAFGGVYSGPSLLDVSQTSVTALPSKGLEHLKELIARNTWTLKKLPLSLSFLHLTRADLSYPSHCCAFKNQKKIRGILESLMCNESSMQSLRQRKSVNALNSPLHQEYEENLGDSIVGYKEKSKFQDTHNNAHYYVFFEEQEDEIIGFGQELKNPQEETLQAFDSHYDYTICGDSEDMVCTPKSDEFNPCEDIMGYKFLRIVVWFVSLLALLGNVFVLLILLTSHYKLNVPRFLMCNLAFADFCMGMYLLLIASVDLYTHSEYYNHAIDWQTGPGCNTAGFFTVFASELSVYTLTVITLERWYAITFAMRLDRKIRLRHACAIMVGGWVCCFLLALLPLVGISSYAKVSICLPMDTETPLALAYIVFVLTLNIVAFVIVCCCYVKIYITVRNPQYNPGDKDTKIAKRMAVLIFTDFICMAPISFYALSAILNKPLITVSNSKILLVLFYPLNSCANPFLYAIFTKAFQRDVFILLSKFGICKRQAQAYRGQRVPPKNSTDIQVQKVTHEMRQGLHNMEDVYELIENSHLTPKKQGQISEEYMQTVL

Cc1ccc(=O)n(-c2ccccc2)c1
inactive: [1] | [2] | [3] | [4] | [5] | [6] | [7] | [8] | [9] | [10] | [11] | [12] | [13] | [14] | [15] | [16]

CCCN1CCCC[C@H]1C(=O)Nc1c(C)cccc1C
inactive: [1] | [17] | [4] | [5] | [6] | [8] | [9] | [10] | [11] | [13] | [14] | [15] | [18] | [19]

C=C[Si](OC(=C)C)(OC(=C)C)OC(=C)C
inactive: [1] | [2] | [3] | [4] | [5] | [6] | [7] | [8] | [9] | [10] | [11] | [12] | [13] | [14] | [15] | [18] | [19]

CC(C)(O)C(=O)c1ccccc1
inactive: [1] | [2] | [3] | [4] | [5] | [20] | [6] | [7] | [8] | [9] | [10] | [11] | [12] | [13] | [14] | [15] | [19]

CC(C)(C)c1nnc(NS(=O)(=O)c2ccccc2)s1
inactive: [1] | [2] | [3] | [4] | [5] | [6] | [7] | [8] | [9] | [10] | [11] | [12] | [13] | [14] | [15] | [19] | [16]

O=C(O)c1ccccc1OP(=O)(O)O
inactive: [1] | [2] | [3] | [4] | [5] | [6] | [7] | [8] | [9] | [10] | [11] | [12] | [13] | [15] | [18] | [16]

NS(=O)(=O)c1cc2c(cc1Cl)NC(C1CC3C=CC1C3)NS2(=O)=O (centres undefined)
inactive: [1] | [2] | [3] | [4] | [5] | [20] | [6] | [7] | [10] | [11] | [12] | [13] | [14] | [15] | [18] | [16]

c1ccc([C@H]2CN3CCSC3=N2)cc1
inactive: [1] | [2] | [3] | [4] | [5] | [6] | [7] | [8] | [9] | [10] | [11] | [12] | [13] | [15] | [19] | [16]

CCO/C([O-])=N/c1c[n+](N2CCOCC2)no1
inactive: [1] | [2] | [3] | [4] | [5] | [6] | [7] | [8] | [9] | [10] | [11] | [12] | [13] | [14] | [15] | [18] | [19]

CN1C(=O)N(C)C(O)C1O (centres undefined)
inactive: [1] | [2] | [3] | [4] | [5] | [6] | [7] | [8] | [9] | [10] | [11] | [12] | [13] | [14] | [15] | [18] | [19] | [16]

CCOC(=O)[C@H](CCc1ccccc1)N[C@@H](C)C(=O)N1[C@H](C(=O)O)C[C@@H]2CCC[C@@H]21
inactive: [1] | [2] | [3] | [4] | [5] | [6] | [7] | [8] | [9] | [10] | [11] | [12] | [13] | [14] | [15] | [18] | [19] | [16]

C=C(C)C(=O)OCCCCCCCC(C)C
inactive: [1] | [2] | [3] | [4] | [5] | [20] | [6] | [7] | [8] | [9] | [10] | [11] | [12] | [13] | [14] | [15] | [18] | [19] | [16]

CN(C(=O)c1c(O)c2ccccc2n(C)c1=O)c1ccccc1
inactive: [1] | [17] | [4] | [5] | [6] | [10] | [11] | [12] | [13] | [15] | [18] | [19]

CC(=O)c1ccccc1O
inactive: [1] | [17] | [4] | [6] | [7] | [8] | [9] | [10] | [11] | [12] | [13] | [14] | [15] | [18] | [19] | [16]

Nc1c2c(nc3ccccc13)CCCC2O (centres undefined)
inactive: [1] | [2] | [3] | [4] | [5] | [6] | [7] | [8] | [9] | [10] | [11] | [12] | [13] | [14] | [15] | [18] | [19] | [16]

Cn1c(N)c(N=O)c(=O)n(C)c1=O
inactive: [1] | [17] | [4] | [5] | [6] | [10] | [11] | [13] | [14] | [15] | [19] | [16]
